Assay results taken from PubChem BioAssay (NCI).
About 79,000 compounds went through this panel and 15% of them were active in at least one assay; those are over-represented in the sample as a whole. A number with no mark means an inactive call. Active and inactive are the calls of the source. Rule as the data show it: active = growth inhibition above about 70%; inactive = the rest.

Experiments:
[1] = NCI Yeast Anticancer Drug Screen. Data for the rad50 strain (AID 155);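 also: 0% = growth of vehicle-only cultures of the same strain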; details: S. cerevisiae rad50 strain growth inhibition, hits give high values
Outline: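 Genetically altered yeast (DNA repair pathway); compound treatment; growth inhibition vs vehicle ctrl.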

[2] = NCI Yeast Anticancer Drug Screen. Data for the mec2-1 strain (AID 157); details: S. cerevisiae mec2-1 strain, hits give high values
Outline: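 Readout is yeast growth inhibition, normalised to vehicle-treated controls, in the mec2-1 strain exposed to compound.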

[3] = NCI Yeast Anticancer Drug Screen. Data for the sgs1 mgt1 strain (AID 161);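 also: 0% = growth of cultures given vehicle only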; details: S. cerevisiae sgs1 mgt1 strain, hits give high values
Outline: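 Growth of a repair-deficient yeast mutant was monitored after compound treatment and expressed as inhibition relative to vehicle-treated cultures.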

[4] = NCI Yeast Anticancer Drug Screen. Data for the cln2 rad14 strain (AID 165);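 also: 0% = growth equal to vehicle treated cultures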; details: S. cerevisiae cln2 rad14 strain, hits give high values
Outline: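 Relative to vehicle controls, growth inhibition of compound-treated cln2 rad14 yeast was recorded.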

[5] = NCI Yeast Anticancer Drug Screen. Data for the bub3 strain (AID 167); details: S. cerevisiae bub3 mutant strain, hits give high values
Outline: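 Yeast carrying a defined mutation is treated with each compound, and growth is compared with that of vehicle-exposed cells to give inhibition.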

[6] = NCI Yeast Anticancer Drug Screen. Data for the mlh1 rad18 strain (AID 175); details: S. cerevisiae mlh1 rad18 strain growth inhibition, hits give high values
Outline: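 Test agents were incubated with a yeast strain of defined genotype (DNA damage repair defect). Inhibition of growth was derived by comparison with vehicle-exposed cultures.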

[7] = at 5.0 µM (retest, dose inferred, filed as 0.5)
[8] = at 50.0 µM (retest, dose inferred, filed as 5.0)

SMILES	growth inhibition [1, 7]	growth inhibition [1, 8]	growth inhibition ([1]; at 50.0 µM)	growth inhibition [2, 7]	growth inhibition [2, 8]	growth inhibition ([2]; at 50.0 µM)	growth inhibition [3, 7]	growth inhibition [3, 8]	growth inhibition ([3]; at 50.0 µM)	growth inhibition [4, 7]	growth inhibition [4, 8]	growth inhibition ([4]; at 50.0 µM)	growth inhibition [5, 7]	growth inhibition [5, 8]	growth inhibition ([5]; at 50.0 µM)	growth inhibition [6, 7]	growth inhibition [6, 8]	growth inhibition ([6]; at 50.0 µM)
COc1ccc(Cc2coc3ccccc3c2=O)cc1OC	-1%	12%	-0.55%	2%	10%	-2.5%	1%	18%	18.4%	0%	3%	3.8%	23%	68%	71.1% (active)	-3%	12%	0.95%
O=C(O)/C=C\C(=O)Nc1ccc2c(c1)C(=O)c1cc(F)ccc1-2	10%	20%	29%	-1%	-7%	-2.7%	-4%	19%	-5.2%	-6%	6%	68.2%	-2%	2%	-36.6%	8%	17%	4.5%
O=C1CSC(=S)N1/N=C/c1ccc(Cl)c([N+](=O)[O-])c1	28%	86% (active)	63.8%	0%	40%	52.1%	2%	77% (active)	27.4%	-16%	40%	-37.7%	-8%	46%	57.9%	2%	91% (active)	61.2%
CCC1=C(C)/C(=C/c2[nH]c(C(Br)Br)c(CC)c2C)N=C1C(Br)Br	-1%	98% (active)	30.6%	-6%	99% (active)	45.1%	2%	99% (active)	26%	-6%	97% (active)	75.2% (active)	0%	93% (active)	49.3%	0%	98% (active)	45.6%
CCCCCCCCCCN(CCCCCCCCCC)C(=O)COc1c2cc(C(C)(C)C)cc1Cc1cc(C(C)(C)C)cc(c1OCC(=O)N(CCCCCCCCCC)CCCCCCCCCC)Cc1cc(C(C)(C)C)cc(c1OCC(=O)N(CCCCCCCCCC)CCCCCCCCCC)Cc1cc(C(C)(C)C)cc(c1OCC(=O)N(CCCCCCCCCC)CCCCCCCCCC)C2	98% (active)	92% (active)	85.8% (active)	98% (active)	95% (active)	89.3% (active)	99% (active)	95% (active)	89% (active)	98% (active)	94% (active)	87.3% (active)	99% (active)	94% (active)	87.8% (active)	97% (active)	92% (active)	84.8% (active)
Cc1cc(OCCl)ccc1[N+](=O)[O-]	-2%	26%	30.4%	-2%	32%	25.6%	-16%	67%	39.1%	-1%	55%	15.6%	15%	58%	19.9%	1%	80% (active)	74.8% (active)
CC(CCCOC(c1ccccc1)(c1ccccc1)c1ccccc1)OC(=O)Nc1ccccc1 (stereo not given)	85% (active)	85% (active)	83.9% (active)	81% (active)	81% (active)	85.8% (active)	63%	63%	84% (active)	92% (active)	92% (active)	83% (active)	69%	69%	79.7% (active)	93% (active)	93% (active)	81.5% (active)
Cc1cnc(C#N)c(C#N)n1	2%	10%	35.6%	-1%	8%	5.9%	2%	7%	9.95%	0%	7%	12.2%	-1%	-1%	13.2%	-3%	3%	18.1%
O=C(c1cc2c(C(F)(F)F)onc2c2ccccc12)C(F)(F)F	-8%	5%	76.7% (active)	-17%	9%	44.9%	-8%	-2%	50.6%	0%	28%	64.8%	12%	42%	38.9%	0%	26%	36.4%
CCCC(CCC)NCCOC(=O)C(CC)c1ccccc1 (stereo not given)	3%	42%	88% (active)	-5%	23%	15.9%	12%	63%	88.3% (active)	-35%	62%	55.9%	7%	75% (active)	49.6%	4%	47%	75% (active)
